Source: PubChem
hcDAF12 agonist – H. contortus DAF-12 nuclear receptor activators, primary screen, cell-based, luminescence, HEK293, lit1-tk-luc reporter; HEK293 hcDAF-12 lit1-tk-luc reporter; 0% DMSO, 100% Δ7-dafachronic acid; activation, % at 6.8 µM; hit rate 1.4% among 370,000;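 active means activation above the mean of all tested compounds plus 3 SD, cut at about 5.5% in these data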
DAX1 inh-1 – DAX1 (NR0B1) inhibitors, primary screen, cell-based, HEK293, Gal4-DAX1, luciferase luminescence. inhibition, % at 6.75 µM. AID 504766, 2011. Nuclear receptor subfamily 0 group B member 1 (Homo sapiens), P51843. hit rate 0.99% among 340,000. HEK293 Gal4-DAX1 luciferase reporter;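 active means inhibition above the mean over all tested compounds plus 3 SD, cut at about 4.2% in these data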;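 further: inhibition shows as a rise in luminescence from relieved DAX1 repression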
Target sequence (P51843 207-470 limits assumed): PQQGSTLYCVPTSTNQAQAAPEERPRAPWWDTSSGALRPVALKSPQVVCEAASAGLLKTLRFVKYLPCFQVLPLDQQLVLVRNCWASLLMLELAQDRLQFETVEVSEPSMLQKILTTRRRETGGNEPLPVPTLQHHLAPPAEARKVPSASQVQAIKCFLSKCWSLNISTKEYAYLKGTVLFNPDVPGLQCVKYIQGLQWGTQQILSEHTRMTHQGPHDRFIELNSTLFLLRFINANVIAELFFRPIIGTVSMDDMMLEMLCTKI
ssDAF-12 act – S. stercoralis DAF-12 nuclear receptor activators, primary screen, cell-based, luminescence, HEK293, GRIP1 co-expression, lit1-tk-luc; hit rate 1% among 370,000; activation, % at 6.8 µM; Nuclear hormone receptor DAF-12 (Strongyloides stercoralis); HEK293 ssDAF-12/GRIP1 lit1-tk-luc reporter; % of 3 µM dafachronic acid response;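 active means activation above the mean over all tested compounds plus 3 SD, cut at about 0.9% in these data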
hgDAF-12 ag – H. glycines DAF-12 receptor agonists, primary screen, cell-based, luminescence, HEK293, GAL4 fusion, UAS-luciferase | Nuclear hormone receptor DAF-12 (Heterodera glycines), GAL4 fusion | HEK293 GAL4-hgDAF12 UAS-luciferase reporter, agonist luminescence; normalized to butyrate control | activation, % at 6.8 µM | hit rate 1.8% among 370,000 | AID 687014, 2013;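 active means activation above a cutoff set at the mean of all screened compounds plus 3 SD, cut at about 10% in these data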
DAX1 inh-2 – DAX1 (NR0B1) inhibitors on StAR promoter, primary screen, cell-based, luminescence, SF-1 (NR5A1), full-length DAX-1; HEK293T StAR-luciferase reporter, SF-1/DAX-1 repression relief; inhibition, % at 6.8 µM; hit rate 1.1% among 370,000; AID 652010, 2013;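 active means inhibition above the mean over all tested compounds plus 3 SD, cut at about 3.6% in these data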;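 further: higher inhibition means more luminescence from relief of DAX-1 repression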
Each line names hits and unclear results; the compound was inactive in the other large screens. Sampled rows, rich in hits. Any-hit rate of the full collection: about 4.1%.

N#Cc1cccc(NC(=O)COC(=O)CCc2ccc(S(=O)(=O)N3CCOCC3)cc2)c1	none
C=CCSC1=N/C(=C/c2ccsc2)C(=O)N1c1ccccc1	DAX1 inh-1 5.0
CC1CCCN(C(=O)CSCC(=O)Nc2nc(-c3cccs3)cs2)C1 (stereo unspecified)	hcDAF12 agonist 6.4
Cn1cccc1/C=N/NC(=O)c1ccncc1	hcDAF12 agonist 6.2 (no result: DAX1 inh-1)
O=C(NNc1nc2c(F)cccc2s1)c1cc(=O)c2ccccc2o1	hcDAF12 agonist 6.2
c1ccc2c(c1)nc(-c1ccncc1)n2CCNc1nc(CN2CCCCC2)cs1	none
N/C(=N\OC(=O)c1ccco1)c1cccc(Br)c1	hcDAF12 agonist 6.1
O=C(Nc1ccccc1[N+](=O)[O-])NC1CCCCN(Cc2ccc(Cl)cc2)C1=O (stereo unspecified)	none (no result: DAX1 inh-1)
CCN(CC)CCCNC(=O)c1cc2c(=O)n(C)c3ccccc3c2n1C	DAX1 inh-1 7.5
CCCC[C@@H](CCCc1ccc(F)cc1)CCC(=O)N(c1ccccc1)c1ccccc1	none (no result: DAX1 inh-1)
O=C(Cc1ccccc1F)Nc1nnc(-c2cccnc2)s1	none (no result: DAX1 inh-1)
Cc1cccnc1CN1CCN(C(=O)CCc2nnc(CCc3ccccc3)o2)CC1	none
NCC(c1ccco1)c1c[nH]c2ccccc12 (stereo unspecified)	hcDAF12 agonist 6.1
O=C1c2ccccc2NC2(CCCCC2)N1N=C1CCCCC1	hgDAF-12 ag 12
COC(=O)c1cc2c(c3c4ccccc4n(S(=O)(=O)c4ccc(OC)cc4)c13)C(=O)N(Cc1ccccc1OC)C2	none (no result: DAX1 inh-1)
CCC(NC(=O)c1cccc2c1C(=O)N(Cc1cccnc1)C2)c1ccccc1 (stereo unspecified)	none (no result: DAX1 inh-1)
CCOC(=O)c1c(C)oc2c1c(C(c1ccncc1)N1CCOCC1)c(O)c1ccccc12 (stereo unspecified)	none (no result: DAX1 inh-1)
Cc1ccc(NC(=O)C(=O)NCC2CCCO2)cc1C (stereo unspecified)	DAX1 inh-1 5.8
COc1cc(F)ccc1-c1csc(C(NC(C)=O)c2cccc(F)c2)n1 (stereo unspecified)	DAX1 inh-2 4.2 (no result: DAX1 inh-1)
CN1CCN(S(=O)(=O)c2cccc(C(=O)Nc3sc4c(c3-c3nc5ccccc5[nH]3)CCCC4)c2)CC1	hcDAF12 agonist 6.1
CS(=O)(=O)Nc1ccc2c(c1)ncn2CCc1ccccc1	none
CCCc1cc2c(O)ccc(O)c2c(=O)o1	none (no result: DAX1 inh-1)
COc1ccc(N/C=C/C(=O)c2ccc(C)cc2)c([N+](=O)[O-])c1	DAX1 inh-2 3.6
COc1ccc2[nH]c3c(=O)n(CCCN4CCOCC4)cnc3c2c1	DAX1 inh-1 6.2
Cc1c(C)c2ccc(OC(C)C(=O)N[C@@H](Cc3c[nH]c4ccccc34)C(=O)O)c(C)c2oc1=O (stereo partly specified)	hcDAF12 agonist 5.9
CN(C1CCCCC1)S(=O)(=O)c1ccc2c(c1)c(=O)c(C(=O)NCCCN1CCCC1)cn2C	DAX1 inh-1 4.9
CCn1c(COc2ccc(C)cc2)nnc1SCC(=O)Nc1ccc(Oc2ccccc2)cc1	none (no result: DAX1 inh-1)
C=CCn1c(SCCN2CCCCC2)nc2c1c(=O)[nH]c(=O)n2C	none
N#CC1=C(SCC(=O)c2ccccc2)NC2=C(C(=O)CCC2)C1c1ccco1 (stereo unspecified)	hgDAF-12 ag 13
COC(=O)C1=C(NC(=O)c2ccc(C)cc2)CCS1	ssDAF-12 act 1.9
CCCNc1c(N)n(-c2ccccc2)c(=O)[nH]c1=O	DAX1 inh-1 6.1
C=CCN1C[C@H](COC(=O)c2ccc(C)c(C)c2)Oc2cccc(F)c2S1(=O)=O	none (no result: DAX1 inh-1)
COc1ccc(C2CC(c3ccccc3O)=NN2c2ccccc2)cc1 (stereo unspecified)	none
CC(=O)n1cc(Nc2ccccc2C(=O)O)c2ccccc21	ssDAF-12 act 0.9
COC(=O)C1=C(C)N(CC(C)C)C(=S)NC1c1cccc(F)c1 (stereo unspecified)	ssDAF-12 act 1.0 (no result: DAX1 inh-1)
CCOC(=O)[C@]12CCC=C1N(CCC1=CCCCC1)C(=O)[C@H](CC(=O)N1CCSCC1)C2	DAX1 inh-2 4.1 (no result: DAX1 inh-1)
OC1CCN(c2c3c(nc4cc(-c5cccc(F)c5)nn24)CCCC3)CC1	none
CCOc1cc(/C=N/NC(=O)c2cccs2)cc([N+](=O)[O-])c1O	hgDAF-12 ag 12
Cc1ccc(-c2nc3ccccc3[nH]2)cn1	none
CC(=O)c1cccc(NC(=O)COC(=O)CCc2ccc(S(=O)(=O)N3CCOCC3)cc2)c1	DAX1 inh-1 4.3
CCCN1CCCCC(NC(=O)c2ccc3ccccc3c2)C1=O (stereo unspecified)	none (no result: DAX1 inh-1)
O=C(NC(=S)Nc1ccc([N+](=O)[O-])cc1O)C1CCCCC1	none
Cn1ncc2c(NCCO)nc(Cl)nc21	ssDAF-12 act 1.5
O=C(NC1CCCCN(Cc2ccc(Cl)cc2)C1=O)c1cccc(C(F)(F)F)c1 (stereo unspecified)	none (no result: DAX1 inh-1)
Cn1cccc1C(=O)NCCc1ccc(Cl)cc1	DAX1 inh-2 4.0
CN1C(C(=O)Nc2cccc(O)c2)=CC(c2ccco2)=NS1(=O)=O	DAX1 inh-1 7.6
O=C(OC12CCCN(C1)/C(=C/c1cccnc1)C2)c1ccco1 (stereo unspecified)	none (no result: DAX1 inh-1)
CC(=O)Nc1ccc(C(=O)Nc2ccc(S(=O)(=O)NCC3CCCO3)cc2)cc1 (stereo unspecified)	none
CCN(CC)S(=O)(=O)c1cccc(C(=O)NC2=NCCS2)c1	none
c1ccc2c(c1)Cc1cc(CN3CCOCC3)ccc1-2	hgDAF-12 ag 13
COc1ccc(N=Cc2nc(-c3ccccc3)oc2OC(=O)c2ccccc2)cc1	hgDAF-12 ag 12, DAX1 inh-2 3.7
Cn1c(=N)n(CC(=O)c2ccc(F)cc2)c2ccccc21	hcDAF12 agonist 13, ssDAF-12 act 1.2, hgDAF-12 ag 11
FC(F)(F)c1cccc(OCc2noc(-c3ccsc3)n2)c1	DAX1 inh-1 5.5
O=C(C1CCN(S(=O)(=O)c2ccc3[nH]c(=O)oc3c2)CC1)N1CCCN(Cc2ccccc2)CC1	none (no result: DAX1 inh-1)
COc1cccc(CNC(=O)C2CCN(c3nc(OC)nc(OC)n3)CC2)c1	none (no result: DAX1 inh-1)
COc1ccc(C(O)c2ncc(-c3ccccc3F)[nH]2)cc1 (stereo unspecified)	none (no result: DAX1 inh-1)
COc1ccc(Cn2cc(COC(=O)N3CCOCC3)nn2)cc1	none (no result: DAX1 inh-1)
O=C(/C=C/c1ccc([N+](=O)[O-])cc1)c1ccco1	none
Cc1ccc(Nc2nc(COC(=O)C3CC3)cs2)cc1	hgDAF-12 ag 11
COc1ccc(C2CC(c3ccccc3)=NN2c2ccc(N)cc2)cc1 (stereo unspecified)	hgDAF-12 ag 10.7
C=CCSc1nnc(NC(=O)c2ccc3c(c2)OCCO3)s1	DAX1 inh-2 3.9
